Data from PubChem BioAssay AID1159580 (chemical genetic matrix, 2015).
Out of some 5,500 compounds screened, about 2,000 (36%) were called active. Roughly 18% stayed inconclusive and do not appear here. No stated cut-off is given here; in the data, active means normalized growth mostly below about 0.91 (no sharp cut-off); inconclusive means no clear call, values can overlap the other calls; inactive means mostly above about 0.92. The list shows a part of the results.

Assay: chemical genetic growth profiling, strain panel (AID 1159580);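 further: tested at 20 µM; growth read once vehicle control cultures reached saturation at 30 °C; 1 = growth at the plate median or of vehicle wells; lower values mean less growth of the strain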
Conditions: S. cerevisiae deletion strains, growth OD

Measured: normalized growth

O=c1ccc2ccc(O)cc2o1
inactive: locus YAL021C, strain ccr4, active compounds read low 1.05 | locus YAL026C, strain drs2, active compounds read low 0.984 | locus YAL030W, strain snc1, active compounds read low 0.999 | locus YBL061C, strain skt5, active compounds read low 0.991 | locus YBR009C, strain hhf1, active compounds read low 1.01 | locus YBR023C, strain chs3, active compounds read low 1.01 | locus YBR171W, strain sec66, active compounds read low 0.987 | locus YBR231C, strain swc5, active compounds read low 0.976 | locus YBR279W, strain paf1, active compounds read low 1.01 | locus YCL011C, strain gbp2, active compounds read low 1.01 | locus YCL016C, strain dcc1, active compounds read low 1.02 | locus YCL069W, strain vba3, active compounds read low 0.996 | locus YCR088W, strain abp1, active compounds read low 0.996 | locus YDL005C, strain med2, active compounds read low 0.981 | locus YDL040C, strain nat1, active compounds read low 0.988 | locus YDR001C, strain nth1, active compounds read low 0.988 | locus YDR069C, strain doa4, active compounds read low 0.993 | locus YDR137W, strain rgp1, active compounds read low 1.02 | locus YDR159W, strain sac3, active compounds read low 0.972 | locus YDR195W, strain ref2 0.942 | locus YDR297W, strain sur2, active compounds read low 0.986 | locus YDR334W, strain swr1, active compounds read low 0.985 | locus YDR335W, strain msn5, active compounds read low 1 | locus YDR392W, strain spt3, active compounds read low 0.96 | locus YEL003W, strain gim4, active compounds read low 0.988 | locus YEL037C, strain rad23, active compounds read low 0.985 | locus YEL061C, strain CIN8 (second series), active compounds read low 0.989 | locus YER015W, strain faa2, active compounds read low 1.01 | locus YER016W, strain bim1, active compounds read low 0.996 | locus YER111C, strain swi4, active compounds read low 0.981 | locus YER155C, strain BEM2 (second series), active compounds read low 0.986 | locus YFR010W, strain ubp6, active compounds read low 0.976 | locus YGL167C, strain pmr1, active compounds read low 0.99 | locus YGL173C, strain kem1, active compounds read low 0.988 | locus YGL227W, strain vid30, active compounds read low 0.983 | locus YGL240W, strain doc1, active compounds read low 0.976 | locus YGL253W, strain hxk2, active compounds read low 0.972 | locus YHR013C, strain ard1, active compounds read low 0.997 | locus YHR027C, strain rpn1, active compounds read low 0.981 | locus YHR142W, strain chs7, active compounds read low 1.01 | locus YJL092W, strain hpr5, active compounds read low 0.994 | locus YJL095W, strain BCK1 (second series), active compounds read low 1 | locus YJL115W, strain asf1, active compounds read low 0.985 | locus YJL129C, strain trk1, active compounds read low 0.972 | locus YJL154C, strain vps35, active compounds read low 0.988 | locus YJL164C, strain tpk1, active compounds read low 1.01 | locus YJL166W, strain qcr8, active compounds read low 1 | locus YKL160W, strain elf1, active compounds read low 1.01 | locus YKR026C, strain gcn3, active compounds read low 0.991 | locus YKR091W, strain srl3, active compounds read low 0.992 | locus YLL001W, strain dnm1, active compounds read low 1.01 | locus YLL026W, active compounds read low 1 | locus YLL041C, strain sdh2, active compounds read low 0.992 | locus YLR027C, strain aat2, active compounds read low 1.01 | locus YLR221C, strain rsa3, active compounds read low 0.98 | locus YLR258W, strain gsy2, active compounds read low 1.03 | locus YLR262C, strain YPT6 (second series), active compounds read low 1.01 | locus YLR320W, strain mms22, active compounds read low 0.975 | locus YLR342W, strain FKS1, active compounds read low 1 | locus YLR357W, strain rsc2, active compounds read low 0.996 | locus YLR370C, strain arc18, active compounds read low 1 | locus YLR384C, strain iki3, active compounds read low 0.988 | locus YML120C, strain ndi1, active compounds read low 1.01 | locus YMR058W, strain fet3, active compounds read low 0.99 | locus YMR125W, strain sto1, active compounds read low 1.01 | locus YMR129W, active compounds read low 0.993 | locus YMR205C, strain PFK2, active compounds read low 1.02 | locus YMR231W, strain pep5, active compounds read low 0.982 | locus YNL071W, strain lat1, active compounds read low 1 | locus YNL209W, strain ssb2, active compounds read low 1.01 | locus YNL248C, strain rpa49, active compounds read low 0.999 | locus YNL322C, strain KRE1 (second series), active compounds read low 0.996 | locus YNR049C, strain mso1, active compounds read low 0.979 | locus YOR001W, strain rrp6, active compounds read low 0.931 | locus YOR070C, strain gyp1, active compounds read low 0.999 | locus YOR080W, strain dia2, active compounds read low 0.992 | locus YOR083W, strain WHI5, active compounds read low 1.03 | locus YOR106W, strain vam3, active compounds read low 1.03 | locus YOR265W, strain rbl2, active compounds read low 0.994 | locus YOR270C, strain vph1, active compounds read low 0.985 | locus YOR290C, strain snf2, active compounds read low 1 | locus YPL051W, strain arl3, active compounds read low 0.997 | locus YPL078C, strain atp4, active compounds read low 1.01 | locus YPL106C, strain sse1, active compounds read low 1.03 | locus YPL240C, strain hsp82, active compounds read low 0.998
